Source: PubChem (National Center for Advancing Translational Sciences (NCATS))
Only some compounds are listed: those with a hit (about 19% of all), similar ones and a draw of the others.
ASM inhibitor = inhibitors of human secretory acid sphingomyelinase; P17405; AID 504937; actives 0.006% (n = 340,000); placental ASM, HMU-PC fluorogenic substrate, 60 min; Potency, µM (titrated, usually from 57.5 µM), for inactives: at the top dose activity change, negative = inhibition, most hits filed as inhibitors; note: potency is the fitted concentration of half-maximal effect
Target sequence (P17405 47-631 limits assumed): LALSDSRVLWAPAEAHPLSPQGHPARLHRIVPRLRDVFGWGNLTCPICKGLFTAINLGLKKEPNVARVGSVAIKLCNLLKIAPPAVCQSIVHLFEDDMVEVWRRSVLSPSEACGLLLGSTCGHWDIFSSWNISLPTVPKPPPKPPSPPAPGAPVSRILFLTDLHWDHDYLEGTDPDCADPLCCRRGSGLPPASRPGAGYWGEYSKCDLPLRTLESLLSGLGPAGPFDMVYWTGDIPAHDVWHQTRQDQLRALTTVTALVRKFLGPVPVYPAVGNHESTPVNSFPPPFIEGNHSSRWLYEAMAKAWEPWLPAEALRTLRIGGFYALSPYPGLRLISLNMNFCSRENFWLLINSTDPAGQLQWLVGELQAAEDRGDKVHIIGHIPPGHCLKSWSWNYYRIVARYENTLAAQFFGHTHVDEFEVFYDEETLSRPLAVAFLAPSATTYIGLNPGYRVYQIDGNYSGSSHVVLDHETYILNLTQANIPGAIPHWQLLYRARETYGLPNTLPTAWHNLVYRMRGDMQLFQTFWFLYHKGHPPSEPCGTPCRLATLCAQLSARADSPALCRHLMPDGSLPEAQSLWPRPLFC
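Fluorogenic HMU-PC substrate (9 uM final) is turned over by placental ASM in 60 min at 37 C after a 10 min compound preincubation. Reaction ended by alkaline stop (pH 10), with fluorescence read at 386/447 nm.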
HepG2 viability = kills HepG2 cells in TGF-b inhibitor counter-screen; HepG2 CAGA-GFP viability, ATP luminescence, 18 h; actives 0.76% (n = 410,000); Potency, µM (doses to about 46.1 µM), for the others: at the top dose activity change, negative = cytotoxicity, most hits filed as cytotoxic; AID 588856; note: potency is the fitted concentration of half-maximal effect
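HepG2 CAGA-GFP cells (1000/well, DMEM with 1% FBS) received compound, then TGF-beta at 500 pg/mL final, and were incubated 18 hours at 37 degrees C. Viability was read by CellTiter-Glo luminescence. Media-only wells were set as complete cell-killing and DMSO as no toxicity.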
TGFb inhibitor = TGF-b pathway inhibition; HepG2 CAGA-GFP TGF-b/SMAD3 reporter, GFP fluorescence, 18 h; TGF-beta stimulated, 500 pg/mL final; Potency, µM (top dose mostly 46.1 µM), for inactives: at the top dose activity, negative = inhibition, usual class: inhibitors; actives 1.2% (n = 410,000); note: potency is the fitted concentration of half-maximal effect; % is set by controls: 0 for no effect and ±100 for the full control effect; nearly all actives have a fitted effect of over 65% in size
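HEPG2 CAGA-GFP reporter cells (1000/well, DMEM with 1% FBS) received compounds, then recombinant TGF-beta at 500 pg/mL final for 18 hours at 37 degrees C. Per-cell GFP summed per well was normalised to unstimulated and stimulated DMSO controls before curve fitting.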
DT40 TDP1 CPT = DT40-hTDP1 cell growth loss with CPT. chicken DT40 Tdp1-/-;hTDP1 cells + 20 nM CPT, ATP luminescence, 48 h. Potency, µM (top dose mostly 46.2 µM), for the others: at the highest dose activity change, negative = growth inhibition, most hits filed as inhibitors. actives 12% (n = 420,000). AID 686979; note: potency is the fitted concentration of half-maximal effect; % is set by controls: 0 for no effect and ±100 for the full control effect; nearly all actives have a fitted effect of over 55% in size
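Cell growth measured by CellTiter-Glo luminescence after a minimum 48 h, 37 C compound exposure with 20 nM CPT in Tdp1-knockout DT40 cells stably expressing hTDP1, seeded 400/well; qHTS titration format.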
IL1B secr inh = inhibitors of inflammasome signaling (IL-1 beta secretion); THP-1 LPS/ATP IL-1B secretion, AlphaLISA, 16 h; stronger effect = lower value; activity change, % at 57.5 µM; actives 4.7% (n = 360,000); in the data active = activity change below about -50%; inconclusive = mostly about -30% to -49%; note: % is set by controls: 0 for no effect and ±100 for the full control effect
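THP-1 cells pretreated 1 hr with compounds (up to 57.5 uM final), then stimulated with LPS (250 ng/mL final) plus ATP (1.25 mM final); secreted IL-1B measured by AlphaLISA after 16 hr, decreased signal indicating inhibition.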
TDP1 cell noCPT = qHTS for Inhibitors of human tyrosyl-DNA phosphodiesterase 1 (TDP1): qHTS in cells in absence of CPT; actives 15% (n = 420,000); Potency, µM (titrated, usually from 46.2 µM), inactives show at the highest dose activity change, negative = growth inhibition, usual class: inhibitors; AID 686978, 2013; DT40 Tdp1-/- hTDP1 cells, no CPT, ATP luminescence, 48 h; note: potency is the fitted concentration of half-maximal effect; % is set by controls: 0 for no effect and ±100 for the full control effect; nearly all actives have a fitted effect of over 55% in size
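Growth of hTDP1-complemented DT40 Tdp1-knockout cells is measured by ATP luminescence after at least 48 hr compound exposure at 37 °C, with DMSO substituting for the 20 nM CPT used in the parallel screen.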
An asterisk follows results filed as active; i = inactive; ? = inconclusive; / = no result shown. Unless noted, calls come from the whole dose curve; as a rule, active = well fitted curve in the direction sought with a large enough effect; inconclusive = small, poorly fitted or top-dose-only effect, or another doubt; inactive = no such curve, though single readings can be large; an effect the other way counts as inactive or inconclusive.

SMILES	ASM inhibitor	HepG2 viability	TGFb inhibitor	DT40 TDP1 CPT	IL1B secr inh	TDP1 cell noCPT
Oc1ccc(N=Nc2ccc3c(c2)OCCO3)c2cccnc12	0.4%	0.7%	3.8%	1.3µM*	44.5	1.64µM*
CC(C)OC(=O)c1cccnc1N1CCN(c2cccc(Cl)c2)CC1	-9.1%	-18.5%	-19.9%	?	19.0	16.4µM*
COCc1cc(CN(C)C(=O)C2CCC(=O)N(Cc3cccc(OC)c3)C2)[nH]n1 (stereo not drawn)	-1.1%	1.8%	10.3%	0.8%	3.9	?
O=C(/C=C/c1ccccc1)/C=C/c1ccccc1	0.0%	-17.4%	?	5.17µM*	-98.5*	/
COc1cc(/C=N/N2CCCCC2)cc([N+](=O)[O-])c1O	-5.5%	-24.8%	0.0%	-1.0%	-21.3	-7.7%
Cc1ccccc1Oc1nc(-c2ccccn2)nc2ccccc12	-1.2%	-29.0%	?	4.11µM*	?	5.17µM*
O=C(Nc1nccs1)[C@@H]1CC=C[C@@H]2CCN(Cc3ccc(Cl)c(Cl)c3)C(=O)[C@@H]21	/	-21.5%	-23.5%	?	/	?
Cc1ccc(O)c(-c2cc(C(F)(F)C(F)F)nc(-c3ccccc3)n2)c1	0.6%	-2.4%	32.5%	-11.4%	11.3	?
O=C(/C=C/c1ccncc1)c1ccc(NC(=O)c2ccccc2F)cc1	-2.1%	5.01µM*	12.6µM*	4.11µM*	-103.6*	2.91µM*
O=C(COC(=O)c1ccc2c(c1)OCCO2)Nc1ccccc1C(F)(F)F	/	2.0%	0.2%	5.3%	-19.2	-4.4%
CC(=O)Nc1ccc(Oc2nc(-c3ccccn3)nc3ccccc23)cc1	-3.4%	-48.0%	?	?	-94.0*	?
COc1ccccc1CN1CCCCCC1	1.3%	-23.9%	15.4%	?	-10.0	18.4µM*
COC(=O)C1=C(C)N(C)C(=O)NC1c1c(O)ccc2ccccc12 (stereo not drawn)	0.8%	0.6%	2.4%	-16.5%	8.7	?
CCC(=O)N1CCc2cc(S(=O)(=O)NCCC(=O)NCc3ccc(OC)cc3)ccc21	/	-11.9%	-22.7%	?	/	?
COc1ccc(S(=O)(=O)N2Cc3ccccc3CC2C(=O)Nc2cccc(C)c2)cc1OC (stereo not drawn)	/	-13.3%	-26.0%	?	/	9.2µM*
CCOC(=O)c1c(C)[nH]c(C(=O)COC(=O)/C=C/c2ccc(OC(F)F)cc2)c1C	-0.2%	-14.3%	0.2%	-24.5%	13.5	-12.6%
c1ccc(N2[C@@H]3c4ccccc4C[C@H]2c2ccccc23)cc1	/	/	/	19.7%	34.3	-21.1%
COC(=O)c1ccccc1NC(=O)CSc1nncn1-c1ccccn1	-3.7%	-24.1%	11.4%	0.9%	18.0	0.7%
CCOC1(OCC)OC(c2ccccc2)=C(C#N)C(C=Cc2ccccc2)C1(OCC)OCC (stereo not drawn)	/	-11.6%	2.5%	?	-6.0	20.6µM*
O=C1NC(=Nc2ccccc2Cl)S/C1=C\c1ccc(C(=O)O)cc1	0.0%	-1.3%	-11.6%	7.5%	-2.7	-6.7%
CC(=O)N1CCN(c2ccc(Oc3ccc([N+](=O)[O-])c(C(F)(F)F)c3)cc2)CC1	-8.1%	-5.9%	-3.6%	11.6µM*	-82.5*	2.91µM*
COc1cc(C(=O)Nc2nc3ccc(C)cc3s2)ccc1OCc1c(C)noc1C	7.9%	-37.0%	-20.1%	17.8µM*	-5.6	17.8µM*
COc1cc(/C=N/n2cnnc2)ccc1OCCSc1ccc(C)cc1	-4.0%	-2.0%	1.2%	?	-4.4	?
CC(c1ccccc1)N1CCn2c(nc3cc(NC(=O)c4cccs4)ccc32)C1 (stereo not drawn)	12.8%	-50.3%	-9.0%	25.9µM*	/	?
O=C(c1ccc(NS(=O)(=O)c2ccccc2)cc1)N1CCCC1	-1.1%	0.7%	-4.1%	-18.9%	-7.0	-4.8%
SMILES	ASM inhibitor	HepG2 viability	TGFb inhibitor	DT40 TDP1 CPT	IL1B secr inh	TDP1 cell noCPT
Cc1cccc(N/N=C/c2ccc(C)s2)c1	-0.7%	-5.0%	-11.8%	29.1µM*	5.7	?
COc1ccc(S(=O)(=O)c2cnc3ccc(OC)cc3c2N2CCC3(CC2)OCCO3)cc1	-4.0%	0.2%	3.9%	8.2µM*	?	3.26µM*
CCCC1=[N+](CC(=O)c2ccccc2)CCn2cccc21	3.9%	-7.7%	3.2%	23.1µM*	i	25.9µM*
CSc1ncccc1C(=O)OCC(=O)Nc1ccc(C)c(S(=O)(=O)N2CCOCC2)c1	0.0%	-17.9%	10.7%	?	11.9	13µM*
O=C(Nc1ccccc1)Nc1ccc(Cl)nc1Cl	-2.1%	16.5%	?	?	-79.1*	?
Cc1cccc(CCN2C(Nc3ccccc3)=NC[C@@H]2C)c1	-1.4%	-8.5%	2.8%	-28.6%	-27.2	?
CCOC(=O)c1cnc(-n2nc(C)cc2C)nc1N1CC(C)OC(C)C1 (stereo not drawn)	-1.4%	3.1%	0.0%	?	-10.0	20.6µM*
CCOC(=O)c1ccccc1NC(=O)CN1CCCN(Cc2cccc(Cl)c2)S1(=O)=O	/	-4.4%	-6.0%	?	/	?
O=C(CSc1nnc(COc2ccccc2)o1)c1ccccc1	-2.0%	-6.4%	5.3%	-15.0%	0.0	-15.6%
C=CCNc1nc(-c2sc(NC(C)=O)nc2C)cs1	0.8%	-7.5%	2.9%	10.3µM*	-57.6*	16.4µM*
O=S(=O)(NCCN1CCOCC1)c1ccc(F)c(Cl)c1	-1.4%	-11.2%	3.1%	18.4µM*	-1.0	16.4µM*
CCOc1ccc(CNC(=O)c2sc3nc(C)cc(C)c3c2-n2cccc2)cc1	/	-6.0%	-28.1%	?	/	?
CSc1ccccc1C(=O)Nc1nc2ccccc2[nH]1	10.5%	-40.6%	-2.3%	1.6%	3.4	0.2%
COc1ccc(CCn2c(=O)c3cccnc3n(CC(=O)Nc3ccc(C)cc3C)c2=O)cc1OC	/	-11.2%	-8.8%	?	/	?
Fc1ccc(C2=CC(c3ccc(F)cc3)n3c(nc4ccccc43)N2)cc1 (stereo not drawn)	/	-21.9%	-5.7%	14.6µM*	/	5.17µM*
